Source: PubChem (The Scripps Research Institute Molecular Screening Center)
Rows were chosen to be rich in hits. Some 5.7% of all compounds tested hit in one or more screens of this group.
hgDAF12 agonist = agonists of H. glycines DAF-12 nuclear receptor; HEK293 GAL4-hgDAF12 UAS-luciferase reporter, agonist luminescence; normalized to butyrate control; activation, % at 6.8 µM; actives 1.8% (n = 370,000);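 active = activation above a cutoff set at the mean of all screened compounds plus 3 SD, cut at about 10% in these data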;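 also: 0% = DMSO wells and 100% = sodium butyrate wells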
hcDAF-12 act = activators of H. contortus DAF-12 nuclear receptor | activation, % at 6.8 µM | HEK293 hcDAF-12 lit1-tk-luc reporter, luminescence; 0% DMSO, 100% Δ7-dafachronic acid | AID 652067 | actives 1.4% (n = 370,000);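 active = activation above the mean of all tested compounds plus 3 SD, cut at about 5.5% in these data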;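 also: 100% = response to 3 µM Δ7-dafachronic acid high control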
DAX1 inh-1 = inhibits human nuclear receptor DAX1. HEK293 Gal4-DAX1 luciferase reporter, luminescence. actives 0.99% (n = 340,000). inhibition, % at 6.75 µM. AID 504766. P51843;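 active = inhibition above the mean over all tested compounds plus 3 SD, cut at about 4.2% in these data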;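 also: 0% = DAX1-transfected cells with DMSO and 100% = empty-vector control cells with DMSO; inhibition shows as a rise in luminescence from relieved DAX1 repression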
AHR activator = activators of human aryl hydrocarbon receptor; AHR-responsive luciferase reporter cells, luminescence; P35869; activation, % at 5 µM; actives 2.5% (n = 320,000); AID 2796; in the data active = activation above about 47%;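 also: 0% = vehicle wells and 100% = reference agonist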
Target sequence (P35869 whole entry, looked up): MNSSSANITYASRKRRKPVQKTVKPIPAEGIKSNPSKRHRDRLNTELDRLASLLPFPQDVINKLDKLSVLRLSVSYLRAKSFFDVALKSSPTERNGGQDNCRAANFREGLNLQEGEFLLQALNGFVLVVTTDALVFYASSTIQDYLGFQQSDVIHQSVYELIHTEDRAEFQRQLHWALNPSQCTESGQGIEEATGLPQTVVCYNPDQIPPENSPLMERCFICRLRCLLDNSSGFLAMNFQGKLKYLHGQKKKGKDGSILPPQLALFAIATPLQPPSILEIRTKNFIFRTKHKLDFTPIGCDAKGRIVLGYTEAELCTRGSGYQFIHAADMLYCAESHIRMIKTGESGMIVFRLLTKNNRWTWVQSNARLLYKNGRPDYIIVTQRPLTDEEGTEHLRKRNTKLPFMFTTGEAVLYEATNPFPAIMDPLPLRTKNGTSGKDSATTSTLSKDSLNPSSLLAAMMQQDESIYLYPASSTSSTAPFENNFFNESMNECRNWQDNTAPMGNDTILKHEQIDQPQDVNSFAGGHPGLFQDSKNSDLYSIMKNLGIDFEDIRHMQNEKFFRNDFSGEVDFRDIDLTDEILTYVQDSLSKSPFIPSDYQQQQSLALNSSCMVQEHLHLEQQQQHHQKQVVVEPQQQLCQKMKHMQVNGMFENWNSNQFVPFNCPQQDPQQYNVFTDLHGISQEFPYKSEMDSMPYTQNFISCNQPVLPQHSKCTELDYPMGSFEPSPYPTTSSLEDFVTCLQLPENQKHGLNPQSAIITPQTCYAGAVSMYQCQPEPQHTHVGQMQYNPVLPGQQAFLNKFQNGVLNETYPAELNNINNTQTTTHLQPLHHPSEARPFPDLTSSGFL
ssDAF12 agonist = S. stercoralis DAF-12 activation, primary screen; HEK293 ssDAF-12/GRIP1 lit1-tk-luc reporter, luminescence; % of 3 µM dafachronic acid response; activation, % at 6.8 µM; actives 1% (n = 370,000);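 active = activation above the mean over all tested compounds plus 3 SD, cut at about 0.9% in these data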;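 also: 0% = DMSO-only wells and 100% = 3 µM delta7-dafachronic acid wells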
DAX1 inh-2 = DAX1 (NR0B1) inhibition, primary screen. HEK293T StAR-luciferase reporter, SF-1/DAX-1 repression relief. inhibition, % at 6.8 µM. actives 1.1% (n = 370,000);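 active = inhibition above the mean over all tested compounds plus 3 SD, cut at about 3.6% in these data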;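 also: 0% = DAX-1 cells with DMSO and 100% = cells lacking DAX-1 with DMSO; higher inhibition means more luminescence from relief of DAX-1 repression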
* marks the source's active call; other numbers are inactive results; x = no result shown.

SMILES	hgDAF12 agonist	hcDAF-12 act	DAX1 inh-1	AHR activator	ssDAF12 agonist	DAX1 inh-2
CCCCc1nc2cc(C(=O)N3CCC[C@H]3CO)ccc2o1	4	2	2	2	0	2
Cc1occc1C(=O)N/N=C/c1ccccn1	11*	1	1	8	1	2
O=C1C(Cl)=C(N2CCCCCC2)C(=O)N1c1ccc(Br)cc1	5	1	0	16	2.2*	0
O=C(O)c1ccc(N/N=C/c2ccc(-c3ccc(Br)cc3)o2)cc1	5	1	1	5	-1	1
CN1CCN(NC(=O)CN2C(=O)S/C(=C\c3c(Cl)cccc3Cl)C2=O)CC1	-1	0	5.2*	2	-1	-1
COc1ccc(-c2nc(CSCC(=O)N3CCN(C)CC3)c(C)o2)cc1OC	-3	-1	6.1*	5	-1	0
O=C(O)c1ccc(S(=O)(=O)c2ccc3c(c2)C(=O)N(NC(=O)c2ccncc2)C3=O)cc1	1	1	-2	7	-1	1
CCc1cccc(OCC2Cn3c(nc4c3c(=O)[nH]c(=O)n4C)O2)c1 (centres undefined)	-1	-1	1	8	-1	0
Cc1ccnc(NC(=O)c2cccs2)c1	8	2	1	9	0	1
O=C(OCCCc1cc2ccccc2c(=O)o1)c1ccc2c(c1)OCO2	-2	-1	2	3	-1	0
CCOC(=O)CNC(=S)N1CCn2c(nc3ccccc32)C1	-3	0	-1	19	-2	-1
Clc1ccc(-c2cc(CSc3ccccc3)on2)cc1	13*	1	3	-2	-1	2
Cc1ccc(NC(=O)c2ccc3nc[nH]c3c2)c(O)c1	11*	6.2*	2	65*	0	3
COc1ccc(-c2cn(-c3ccc(C)cc3C)c(=O)[nH]2)cc1OC	1	-2	-1	4	-2	-1
CCOC(=O)N1CCN(C(=O)c2cn(CC)c3ccc(S(=O)(=O)N4CCC(C)CC4)cc3c2=O)CC1	-1	-2	0	-1	-1	0
COc1cccc(-n2c(SCC(N)=O)nc3c([nH]c4ccccc43)c2=O)c1	0	3	0	75*	1	0
CCn1ncc(N(C)N)c(Cl)c1=O	3	2	1	3	1.1*	0
COc1ccc(S(=O)(=O)N2CCCCC2)cc1NC(=O)Cc1ccsc1	-2	0	0	0	-1	0
CCN1CCn2c3c(c4cccc(C)c42)CCCC31 (centres undefined)	0	-1	0	61*	-1	0
C=CCn1c(SCC(=O)NCCc2ccccc2)nc2c([nH]c3ccccc32)c1=O	2	5	1	60*	1.0*	-2
COCCn1c(SCC(=O)N2CCCC2)nc2c([nH]c3ccccc32)c1=O	0	3	-1	23	1	0
O=C(COC(=O)c1ccccc1NC(=O)c1ccco1)NCc1ccc2c(c1)OCO2	0	-1	1	-1	-1	0
COc1cccc(CNc2ncc(Br)cc2Br)c1O	5	-1	2	1	-1	1
CCN(CC)C(=N)/C(C#N)=N/Nc1ccc(C)cc1	9	5	7.1*	75*	0	2
NC(=O)C1(N2CCCCC2)CCN(S(=O)(=O)c2ccc(Cl)s2)CC1	3	2	0	0	-1	0
SMILES	hgDAF12 agonist	hcDAF-12 act	DAX1 inh-1	AHR activator	ssDAF12 agonist	DAX1 inh-2
N=C1C(=O)OCC1c1ccccc1NC(=O)c1ccccc1 (centres undefined)	0	4	-1	2	0	0
COc1cc(OC)cc(OCC(O)Cn2ccnc2)c1 (centres undefined)	-4	-1	-1	53*	-1	0
O=C(Nc1ccc(C(=O)O)cc1)Nc1ccc(F)cc1F	4	2	-1	0	0	1
Cc1cc[n+](CC(=O)Nc2nc3ccccc3s2)cc1	4	1	1	4	1.9*	0
CC(C)(C)SCCNC(=O)/C=C/c1ccc(F)cc1	8	2	2	13	1.4*	1
CCCc1cc(C(=O)Nc2ccc(CC)cc2)no1	11*	5	3	-2	0	2
S=C(NC1CCCC1)N1CCN(c2ccccn2)CC1	0	0	-1	57*	-1	0
CC(=O)c1ccc(NC(=O)c2cn(C)c(=O)c3ccccc23)cc1	-3	-2	1	x	-1	-1
COc1ccc(Nc2cc(C)c3ccccc3n2)cc1	11*	-1	1	7	-1	1
C[C@@H]1ON(C)[C@H]2C[C@H]3c4[nH]c5ccccc5c4CCN3C[C@@H]12	-1	3	3	x	1.4*	0
CCN(CC)CCCNC(=O)C(C)n1c2ccccc2c2nc(=O)cc(C)n21 (centres undefined)	-1	-1	5.4*	1	-1	1
Cc1ccccc1N(CC(=O)N/N=C/c1ccc(N(C)C)cc1)C(=O)c1ccccc1	4	0	0	23	-1	0
O=C(NC(=S)N1CCCc2ccccc21)c1ccc([N+](=O)[O-])cc1	1	5.6*	-1	28	0	0
COc1ccc(OC)c(Nc2nc(NCc3ccco3)nc(N)c2[N+](=O)[O-])c1	2	0	x	62*	-1	-1
COCC(=O)Nc1ccc(OC)c(Cl)c1	-2	-1	1	47	-1	0
COCc1[nH]nc2c1C(c1ccccc1)NC2=O (centres undefined)	-1	0	x	x	0	1
Cc1cccc(C(=O)Nc2cccc(OC(=O)c3cccc(C)c3)c2)c1	13*	4	2	-4	0	1
Cc1ccc2nc3c(c(N)c2c1)CCN3C	7	6.2*	4	31	0	0
C=CCNc1oc(/C=C/c2ccccc2)nc1C#N	9	5	3	3	0.9*	3.9*
COc1ccc(CCN(C)C(=O)CCCN2C(=O)c3cccc4cccc(c34)C2=O)cc1OC	-3	-3	-1	-2	-2	-2
O=C(Nc1nc(-c2ccccc2)ns1)c1cccs1	7	2	0	106*	-1	2
COc1ccccc1Cc1c(-c2ccc(C)cc2)nc2ccc(Cl)cn12	8	1	x	x	0	3.9*
O=C(NNC(=O)c1ccccc1[N+](=O)[O-])c1ccc(NC(=O)c2ccccc2)cc1	-2	-1	0	-2	-1	0
CC1(C)C2CCC1(C(=O)O)c1nc3ccccc3nc12 (centres undefined)	0	-2	4.8*	0	-1	0
COc1ccc(NC(=O)CCNC(=O)N2CC(=O)Nc3ccccc32)cc1	3	0	1	x	-1	1
CCOc1ccccc1-n1nnnc1SCc1nc2ccccc2s1	6	4	1	25	3.6*	2
